Rows were chosen to be rich in hits. Some 7.8% of all compounds tested hit in one or more screens of this group.
HCMV antiviral – qHTS Assay for inhibitors of the human cytomegalovirus (HCMV). actives 4.5% (n = 410,000). activity change, negative = inhibition, % at 57.5 µM. HFF cells, HCMV-luciferase reporter, 72 h; hits give low values; in the data active means activity change below about -60%; inconclusive means no clear call, values can overlap the other calls; inactive means above about -39%
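HFF cells seeded 16 h at 37C, treated with compounds, infected with luciferase-reporter HCMV at MOI 1 PFU/cell; luciferase read at 72 h post infection, normalized to buffer-only and Salinomycin controls.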
VACV Venus inh – qHTS for Stage-Specific Inhibitors of Vaccinia Orthopoxvirus: Venus Reporter Primary qHTS; Vaccinia virus Venus reporter expression, fluorescence; Potency, µM (top dose mostly 36.5 µM), for the others: at the highest dose activity change, negative = inhibition, hits mostly inhibitors; actives 0.46% (n = 330,000); AID 720580, 2013; calls by dose curve; tested in A549 cells; further: potency means the concentration at half of the fitted maximal effect; nearly all actives have a fitted effect of over 30% in size
HCV inhibitor – qHTS Assay for Inhibitors of Hepatitis C Virus (HCV) | Huh7.5.1 HCVcc-Cre infection, luciferase reporter, 44 h | Potency, µM (titrated, usually from 41.8 µM), inactives show at the top dose activity change, negative = inhibition, usual class: inhibitors | actives 3.4% (n = 340,000); active means well fitted inhibition curve with a large enough effect; inconclusive means small, poorly fitted or top-dose-only effect, or another doubt; inactive means no such curve, though single readings can be large or run the other way; further: potency means the concentration at half of the fitted maximal effect
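A cell-based infection assay in which seeded cells (1,000 per well) receive test compound after 4 h, are inoculated with HCVcc-Cre at approximately 0.5 moi, and are incubated 44 h before luminescence detection.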
Lassa entry inh – qHTS for Inhibitors of binding or entry into cells for Lassa Virus. Lassa virus pseudotype entry inhibition, cell reporter. Potency, µM (doses to about 37.9 µM), without a hit: at the highest dose activity change, negative = inhibition, usual class: inhibitors. actives 1.2% (n = 300,000); calls by dose curve; tested in HEK293 cells; further: potency means the concentration at half of the fitted maximal effect; nearly all actives have a fitted effect of over 50% in size
Marburg entry inh – qHTS for inhibitors of binding or entry into cells for Marburg Virus; AID 540276, 2011; Potency, µM (top dose mostly 37.8 µM), for inactives: at the top dose activity change, negative = inhibition, usual class: inhibitors; Marburg virus pseudotyped entry inhibition, cell reporter; actives 1.8% (n = 300,000); calls by dose curve; tested in HEK293 cells; further: potency means the concentration at half of the fitted maximal effect
VACV mCherry inh – qHTS for Stage-Specific Inhibitors of Vaccinia Orthopoxvirus: mCherry Reporter Primary qHTS. Vaccinia virus mCherry reporter infection, fluorescence. Potency, µM (series often up to 36.5 µM), without a hit: at the highest dose activity change, negative = inhibition, hits mostly inhibitors. actives 0.63% (n = 310,000); calls by dose curve; tested in A549 cells; further: potency means the concentration at half of the fitted maximal effect; nearly all actives have a fitted effect of over 35% in size
Starred values were filed as active, the others as inactive; i = inactive; ? = inconclusive; . = no result given; [ ] = remark or other dose. On the % scale 0 is the no-effect control and ±100 the full control effect.

SMILES | HCMV antiviral | VACV Venus inh | HCV inhibitor | Lassa entry inh | Marburg entry inh | VACV mCherry inh
CN(C)CCNC(=O)c1ccc(-n2c(-c3ccccc3)cc3c2CCCCC3)cc1 | ? | -22.9% | . | -9.7%[46.1 µM] | . | i
CCc1nnc(NC(=O)c2ccc3c(=O)n4c(nc3c2)CCCCC4)s1 | -14.1 | 1.9% | ? | 1.3% | -3.5% | i
Cc1ccc(-c2cc(NC(=O)CCl)n(-c3ccccc3)n2)cc1 | -96.7* | -12.1% | ? | -18.2% | -24.6%[46.1 µM] | -4.7%
NC(=O)C12C(=O)NC(=O)C1(C(=O)O)C21CCCC1 (stereo not drawn) | 14.4 | -12.6% | 25.1% | -4.6% | -17.5% | i
CN(C)C(CNC(=O)c1ccc(C(=O)c2ccccc2)cc1)c1ccccc1 (stereo not drawn) | 7.4 | -2.6% | 2.7% | -27.4%[46.1 µM] | ? | i
CC(C)(C)C1CCc2c(sc(NC(=O)CSc3ncn[nH]3)c2C#N)C1 (stereo not drawn) | -20.2 | . | ? | ? | -25.7% | .
Cc1cccc(NC(=O)Cn2ncc3c4ccccc4n(Cc4ccccc4)c3c2=O)c1C | 9.5 | -5.3% | . | 1.1%[46.1 µM] | 9.6%[46.1 µM] | -13.4%
CC(C)Cn1c(N)c(C(=O)COC(=O)c2ccc(F)cc2)c(=O)n(C)c1=O | -23.4 | -3.8% | ? | -27.0%[46.1 µM] | ? | i
O=[N+]([O-])c1ccc2c(c1)S(=O)(=O)C=C2 | . | . | . | 3.26µM* | ? | .
C[C@H]1CN(CCc2ccccc2)C(=O)[C@@H]1CC(=O)Nc1ccccc1 | -74.6* | -9.4% | . | . | . | -3.9%
CC[N+]1(CC(=O)c2ccc(Br)cc2)CCCCC1 | . | -15.6% | . | . | . | -19.5%
Cn1c(N)c(C(=O)CCl)c(=O)n(Cc2ccccc2)c1=O | -22.3 | ? | 4.1% | -1.1% | 4.0% | -30.6%
COc1cc(C(=O)NC(=S)Nc2ccc3c(c2)C(=O)N(C)C3=O)cc(OC)c1OC | 13.0 | -0.8% | 10µM* | 19.2% | 10.0% | -10.0%
Cc1cc(C(=O)Nc2ccccc2-c2nc(CNC(=O)c3ccc(F)cc3F)c(C)o2)c(C)o1 | . | 1.2% | . | . | . | -5.3%
CCN(CC)C(=O)c1ccc(NC(=O)c2cccc(S(=O)(=O)N3CCN(Cc4ccccc4)CC3)c2)cc1 | -77.9* | ? | 6.31µM* | -29.1% | ? | -17.5%
O=C(Nc1cccc(NC(=O)c2nccc3ccccc23)c1)c1ccco1 | -96.5* | -22.4% | -21.9% | 3.5% | -28.9% | -16.5%
COC(=O)C1=C(C)N(Cc2ccccc2)C(=NCC2CC2)NC1c1ccc(Br)cc1 (stereo not drawn) | . | . | . | . | -10.3%[14.2 µM] | .
CN(C)S(=O)(=O)c1cccc(NC(=O)c2cncc(Br)c2)c1 | -22.2 | -15.1% | ? | 0.3% | ? | i
N#CC1=C(SCC(=O)NC2CC2)NC(=O)C(C#N)C12CCCCC2 (stereo not drawn) | -7.7 | -4.4% | 16.3% | 10.1% | 21.0% | i
Cc1ccc(NC(=O)c2ccc(S(=O)(=O)N3CCC(C)CC3)cc2)nc1 | -64.0* | -21.1% | -29.2% | -26.4% | -23.5% | ?
O=C(N/N=C/c1ccccn1)c1cc(-c2ccc(Br)cc2)nc2ccccc12 | -99.6* | ? | ? | ? | ? | ?
Cc1nn(Cc2ccccc2)c(Cl)c1C(=O)OC(C)C(=O)Nc1ccc(F)cc1Cl (stereo not drawn) | -64.6* | -7.1% | ? | 3.16µM* | 12.6µM* | i
O=C(CCSCc1ccccc1Cl)NCc1ccc(F)cc1Cl | -10.3 | -2.4% | . | 3.8%[46.1 µM] | . | -5.2%
COC(=O)[C@@H]1CCCN1C(=O)c1c(OC)cc(=O)n2c1CCN(Cc1c(C)[nH]c3ccccc13)CC2 | . | -17.0% | . | . | . | -12.9%
CCN1CCN(c2ncc(C(=O)Nc3ccccc3C(=O)OC)c3ccccc23)CC1 | -7.3 | -27.2% | 7.94µM* | ? | 12.6µM* | ?
SMILES | HCMV antiviral | VACV Venus inh | HCV inhibitor | Lassa entry inh | Marburg entry inh | VACV mCherry inh
CC(=O)c1cccc(NC(=O)COC(=O)c2ccc(S(C)(=O)=O)c([N+](=O)[O-])c2)c1 | -24.4 | -13.6% | 5.01µM* | . | . | -10.4%
CN(C)CCCNC(=S)Nc1ccc(Oc2ccccc2)cc1 | ? | -8.0% | ? | 14.9% | ? | -26.3%
COc1cc(/C=C(/C#N)c2nc3ccccc3[nH]2)ccc1Oc1ncccc1[N+](=O)[O-] | ? | -27.6% | 2.51µM* | ? | -15.1% | ?
CCCCNc1cc(C)nc(NCc2ccccc2)n1 | . | ? | ? | 11.2µM* | 11.2µM* | -19.3%[1.46 µM]
Oc1c(C(Nc2ccccn2)c2cccnc2)cc(Cl)c2cccnc12 (stereo not drawn) | 1.7 | ? | ? | ? | ? | ?
CCc1cccc(N2C(=O)CS(=O)(=O)C23C(=O)N(Cc2ccccc2)c2ccc(C)cc23)c1 (stereo not drawn) | -16.1 | -1.3% | . | ? | . | -1.9%
CCOCCCNC(=O)c1[nH]c2cc(OC)ccc2c1Sc1ccccc1 | -2.5 | -14.6% | . | -10.7%[46.1 µM] | ? | -9.8%
C1CCC(NC(=NC2C3CC4CC(C3)CC2C4)N2CCOCC2)CC1 (stereo not drawn) | . | -12.6%[60.7 µM] | . | . | . | ?
CCCCN(CCCC)S(=O)(=O)c1ccc(NC(=O)c2cccs2)cc1 | ? | . | ? | ? | 18.3µM* | .
C=CCC[C@@H](Cc1ccc(F)cc1)C(=O)OC[C@@H](Cc1ccccc1)NC(=O)[C@H](CC=C)CC(=O)NCCO | -20.4 | ? | 7.08µM* | . | . | -2.9%
O=C(O)c1ccccc1C(=O)Nc1ccc(Oc2cccc3ccccc23)cc1 | -63.6* | -7.4% | -0.9% | ? | ? | ?
COc1ccc(C(CC(=O)c2ccccc2)CC(=O)c2ccccc2)cc1 | 3.0 | 9.5% | -23.8% | -29.2%[46.1 µM] | ? | -4.7%
Cc1ccc(C(=O)CSc2cc(C)nc(SCC(=O)c3ccccc3)n2)cc1 | -15.4 | -24.6% | ? | ? | ? | .
COc1ccc2oc(C(=O)Nc3nnc(C)s3)c(C)c2c1 | 28.2 | 0.0% | -7.1% | 7.08µM* | ? | -17.6%
CCCOc1ccc(-c2nonc2NC(=O)COc2ccc(C)cc2)cc1OCCC | 6.9 | -8.2% | . | -15.3%[46.1 µM] | ? | -3.1%
Cc1ccc(SCC(=O)NCC2COc3ccccc3O2)cc1 (stereo not drawn) | -64.7* | -23.7% | 14.3% | 8.7% | -17.1% | -21.5%
c1ccc(-c2c[n+]3c(n2-c2ccccc2)CCC3)cc1 | -37.1 | . | ? | . | . | .
